This is an account of results in PubChem BioAssay AID504652 (National Center for Advancing Translational Sciences (NCATS), 2011).

Values joined by “and” are separate entries in the source; they are usually repeats but may differ in a detail not shown here. Equal entries are not always repeated. The whole screen tested about 360,000 compounds, of which about 11,000 (3.1%) were called active. Rule as the data show it: active = activity change below about -30%; inactive = the rest. The sample as a whole holds a higher share of actives than the screen did.
% is scaled to controls: 0 for no effect and ±100 for the full control effect.

Chain of D(1A) dopamine receptor (Homo sapiens) (P21728 whole entry, looked up): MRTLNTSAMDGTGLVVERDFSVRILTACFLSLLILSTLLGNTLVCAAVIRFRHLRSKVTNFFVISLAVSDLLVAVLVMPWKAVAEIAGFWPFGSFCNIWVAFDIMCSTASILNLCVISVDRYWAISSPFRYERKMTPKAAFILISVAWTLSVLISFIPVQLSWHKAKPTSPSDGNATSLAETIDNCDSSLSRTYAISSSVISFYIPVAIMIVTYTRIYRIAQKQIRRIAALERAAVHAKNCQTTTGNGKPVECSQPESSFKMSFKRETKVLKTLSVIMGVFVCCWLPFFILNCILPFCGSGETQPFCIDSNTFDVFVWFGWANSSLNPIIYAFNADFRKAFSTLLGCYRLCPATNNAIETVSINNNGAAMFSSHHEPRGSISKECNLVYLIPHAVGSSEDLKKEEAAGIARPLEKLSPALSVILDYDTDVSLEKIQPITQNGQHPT

The experiment has as its target D(1A) dopamine receptor (Homo sapiens) (UniProt P21728). The experiment can be described thus: Antagonist of Human D 1 Dopamine Receptor: qHTS. The conditions noted are these: HEK293 TREx D1 cells, calcium flux, dopamine EC80; at 10 µM; stronger effect = lower value. In short, it runs like this:
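Inducible Hek293 Trex D1 cells (tetracycline, overnight, 30 C). Calcium dye 30–90 min RT. Antagonist mode: EC80 dopamine added after 180 s compound read.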
`Cc1cccc2c(=O)cc(CSc3ccccc3NC(=O)C(C)C)[nH]c12`: the activity change, negative = inhibition is -2.11% (inactive).

For the compound `COc1ccc(C(=O)NCCNc2ccc([N+](=O)[O-])cn2)cc1`, the activity change, negative = inhibition was -8.65% (inactive). Regarding `CC1CN(CCOc2ccccc2[N+](=O)[O-])CC(C)O1` (stereo not given), the activity change, negative = inhibition is -11.6% (inactive). In the case of `O=C(CNC(=O)c1ccccc1)OC(C(=O)Nc1cc([N+](=O)[O-])ccc1F)c1ccccc1` (stereo not given), the activity change, negative = inhibition was 4.21% (inactive). Consider `CCOc1ccc(NC(=O)c2cc(S(=O)(=O)N3CCCC3)c[nH]2)cc1`, for which the activity change, negative = inhibition is -12.2% (inactive). For the compound `CC1Cc2cc(S(=O)(=O)CCC(=O)NCc3ccc(Cl)cc3)ccc2N1C(=O)C1CC1` (stereo not given), the activity change, negative = inhibition is -19.3% (inactive). In the case of `COc1cc(CN(C(=O)c2ccccc2Br)c2ccccn2)cc(OC)c1OC` it was -66.6% (active). In the case of `CN(C)S(=O)(=O)N1CCC(Oc2cccc(C(=O)NCCCC3CCCC3)c2)CC1`, the activity change, negative = inhibition is -36.8% (active). `O=C1CC(c2cccc(Cl)c2)CC(O)=C1C=Nc1ccccc1` (stereo not given): the activity change, negative = inhibition was -3.8% (inactive). In the case of `Cn1nnnc1SCCCNCc1ccc(Cl)cc1` it was -11.8% (inactive); in that of `O=C(Nc1ccc(S(=O)(=O)NCC2CCCO2)cc1)c1ccc(F)cc1` (stereo not given), -29.6% (inactive); in that of `O=[N+]([O-])c1ccc2[nH]c3c(c2c1)CCCC3O` (stereo not given), -30.8% (active).

`COc1cccc(C2C(C(=O)Nc3ccc(C)cc3C)=C(C)Nc3c(C(=O)Nc4ccccc4)cnn32)c1` (stereo not given): the activity change, negative = inhibition is 0.0774% (inactive).

For `Cc1ccc(-c2nc(SCc3ccc(Br)cc3)n3[nH]c(=O)cc3n2)cc1`, the activity change, negative = inhibition is -5.43% (inactive).

In the case of `C=Cc1ccc(Cn2c(C(=O)OC)cc3sc(C)cc32)cc1`, the activity change, negative = inhibition was 21.5% (inactive). With `COc1ccc(-c2nn(CC(=O)NC3CCCC3)c3c2cnc2ccc(F)cc23)cc1`, the activity change, negative = inhibition was -17.2% (inactive). In the case of `CCCS(=O)(=O)Nc1cccc(-c2cn3ccsc3n2)c1` it was -4.71% (inactive); in that of `COC(=O)c1sccc1NN1C(=O)c2ccccc2C1=O`, -47.9% (active); in that of `COc1ccccc1OCc1ccc(C(=O)NC(C)c2ccccc2)o1` (stereo not given), 10.5% (inactive). Regarding `CCOC(=O)c1ccc2[nH]c3c(c2c1)CCCC3NC=O` (stereo not given), the activity change, negative = inhibition was -2.15% (inactive). Consider `O=C(Cn1c(=O)n(-c2ccc(F)cc2)c(=O)c2sccc21)Nc1cccc(C(F)(F)F)c1`, for which the activity change, negative = inhibition was 10.9% (inactive). Consider `O=C(Cc1csc(Nc2nc(=S)[nH]c3ccccc23)n1)NCCCN1CCN(c2cccc(Cl)c2)CC1`, for which the activity change, negative = inhibition was -56.6% (active).

Regarding `COc1ccccc1-c1noc(-c2ccc(NCc3ccccc3)c([N+](=O)[O-])c2)n1`, the activity change, negative = inhibition is 4.22% (inactive).

In the case of `Cc1cc(C)n(Cc2cnc(N3CCOCC3)s2)n1`, the activity change, negative = inhibition was -31% (active). For `O=C(Nc1ccncc1)c1ccccc1[N+](=O)[O-]` the value was -0.321% (inactive); for `COc1ccccc1NC(=O)CCC(=O)N1CC(C)Oc2ccc(C)cc21` (stereo not given), 7.34% (inactive) and 2.65% (inactive); for `CCn1c(=O)cc(OCC(=O)Nc2cc(Cl)c(OC)cc2OC)c2ccccc21`, 1.43% (inactive). Turning to `Cc1oc2ncnc(N3CCCCC3)c2c1C(=O)N1CCN(c2cccc(Cl)c2)CC1`, the activity change, negative = inhibition was -0.886% (inactive). Turning to `COc1cc(OC)c(N2CC(C(=O)Nc3cc(Cl)ccc3N3CCOCC3)CC2=O)cc1Cl` (stereo not given), the activity change, negative = inhibition is -18.4% (inactive). For `COc1ccc(Nc2ncc3c(n2)CCN(C(=O)OC(C)(C)C)C3)cc1` the value was -16.1% (inactive). As for `O=C(c1ccc(F)c(S(=O)(=O)N2CCOCC2)c1)N(CCc1ccccc1)Cc1ccccc1`, the activity change, negative = inhibition was -39.2% (active). For the compound `Cc1ccc(N2CCN(c3ccc([N+](=O)[O-])cn3)CC2)c(C)c1`, the activity change, negative = inhibition is 8.06% (inactive).

With `COc1cc(NC(=O)Nc2ccc(C)cc2)cc([N+](=O)[O-])c1`, the activity change, negative = inhibition was -3.95% (inactive). In the case of `CN(CC(=O)Nc1ccc(F)cc1)C(=O)c1ccc(-c2ccc(Cl)cc2)o1` it was -13.8% (inactive); in that of `Cc1cc(C(=O)COC(=O)C2CC2)c(C)n1-c1ccc(F)cc1`, -6.5% (inactive); in that of `COc1ccc(-c2nc3c(c(SCC(=O)Nc4ccc(C(=O)O)cc4)n2)Cc2ccccc2O3)cc1`, -4.63% (inactive). For `CCOC(=O)c1cc2c(=O)n3ccccc3nc2n(CC2CCCO2)c1=NC(=O)c1ccc(C(C)(C)C)cc1` (stereo not given) the value was -30.2% (active); for `CCNC(=S)N(CCc1c(C)[nH]c2ccc(C)cc12)Cc1ccco1`, -10.7% (inactive); for `O=C(CN1CCN(Cc2ccc(Cl)cc2)C1=O)NCc1ccc(F)cc1`, 6.15% (inactive). For `O=C(O)CCCc1ccccc1` the value was -31.7% (active); for `Cc1ccc(CNC(=O)CSC2=Nc3ccccc3C3=NC(C)C(=O)N23)cc1` (stereo not given), -1.57% (inactive). In the case of `COC(=O)c1ccccc1NC(=O)Cn1c(=O)cc(C)c2c(C)nn(-c3cccc(Cl)c3C)c21`, the activity change, negative = inhibition was 11.3% (inactive).

For `CCC1(C)CC(=O)c2c(ccc3oc(C(=O)Nc4ccc(C(C)=O)cc4)c(C)c23)O1` (stereo not given), the activity change, negative = inhibition is -2.38% (inactive). With `COc1ccc2cc(C(=O)NCC3CCCO3)[nH]c2c1` (stereo not given), the activity change, negative = inhibition is -7.79% (inactive). As to `O=C(NCCc1ccc(Cl)cc1)c1ccc2nc(CCc3ccccc3)oc2c1`, the activity change, negative = inhibition is -1.03% (inactive).

Turning to `COc1ccccc1N1CCN(C(=O)C2CCN(S(=O)(=O)c3c(C)noc3/C=C/c3ccc(C)cc3)CC2)CC1`, the activity change, negative = inhibition was 1.37% (inactive).

With `O=C(Nc1nnc(C2CC2)s1)c1ccccn1`, the activity change, negative = inhibition was -8.58% (inactive). `CCOc1ccc(Br)cc1CSC(=N)N`: the activity change, negative = inhibition is 2.93% (inactive). With `COc1ccc(C(=O)NC(=S)Nc2ccc(N3CCCC3)cc2)cc1OC`, the activity change, negative = inhibition is -30.7% (active). `Cc1ccc(S(=O)(=O)N2CCC(C(=O)Nc3cc(C)ccc3C)CC2)cc1`: the activity change, negative = inhibition is 7.91% (inactive). Regarding `Cc1cc(C)c(NC(=O)CSc2nc3nccnc3c(=O)n2CCc2c[nH]c3ccccc23)c(C)c1`, the activity change, negative = inhibition is 1.52% (inactive). For `Cc1ccccc1OCC(=O)Nc1c(C(=O)Nc2ccccc2F)oc2ccccc12` the value was -7.86% (inactive). For `N=c1n(Cc2ccc(Cl)cc2)c2ccccc2n1CC(O)c1ccco1` (stereo not given), the activity change, negative = inhibition is -51.9% (active).

For the compound `COc1ccc(OCCCn2c(C3CC(=O)N(c4ccc(F)cc4)C3)nc3ccccc32)cc1` (stereo not given), the activity change, negative = inhibition was -46.1% (active). Regarding `CC1=C(C(=O)N2CCN(c3cccc(C(F)(F)F)c3)CC2)C2(CCCCC2)OC1=O`, the activity change, negative = inhibition is -3.32% (inactive). On to `Cc1ccc2ncc(C(=O)Nc3ccc(OC(F)(F)F)cc3)c(=O)n2c1`, for which the activity change, negative = inhibition is 0.312% (inactive).

As for `COc1ccc(OC)c(-n2nnc3c(sc4nc(C)c(Br)c(C)c43)c2=O)c1`, the activity change, negative = inhibition is -6.84% (inactive).

With `Cc1nn(-c2ccccc2)c(C)c1NC(=O)COC(=O)c1cc(Cl)ccc1O`, the activity change, negative = inhibition is -7% (inactive).

As to `CCn1c(C(=O)Nc2cc(Cl)ccc2C)cc2sc(Cl)cc21`, the activity change, negative = inhibition is -0.309% (inactive). As for `O=C(NCc1ccc2c(c1)OCO2)c1c(O)nc2sccn2c1=O`, the activity change, negative = inhibition was 2.36% (inactive).

On to `CC1=C(C(=O)Nc2ccccc2Cl)C(c2cccs2)n2ncnc2N1` (stereo not given), for which the activity change, negative = inhibition is 4.21% (inactive). `CC(C)C12CN3CC(C(C)C)(CN(C1)C3c1ccc(OCc3ccccc3)cc1)C2=O` (stereo not given): the activity change, negative = inhibition is -2.54% (inactive).

Take `Cc1cc(N2CCN(c3cccc(C(F)(F)F)c3)CC2)n2nc(-c3ccccc3)nc2n1`: the activity change, negative = inhibition is 23.9% (inactive). In the case of `Cc1cc(OCC(=O)Nc2ncn[nH]2)c(C)c(C)c1Br` it was 3.31% (inactive); in that of `CC(Oc1ccc(F)cc1F)C(=O)/C=C/N(C)C` (stereo not given), 2.85% (inactive). On to `CC(=O)N1CCCc2cc(S(=O)(=O)N3CCC(C(=O)NCc4ccc(C)cc4)CC3)ccc21`, for which the activity change, negative = inhibition was 12.1% (inactive). In the case of `CCc1cccc(NC(=O)CCC(=O)O)c1`, the activity change, negative = inhibition was -45.7% (active). Take `Cc1cccc(C(=O)NCCCN2CCCC2=O)c1`: the activity change, negative = inhibition is -31.5% (active). As to `O=C(CN1CCN(c2ccc(F)cc2)CC1)Nc1cccc(C(F)(F)F)c1`, the activity change, negative = inhibition was -2.58% (inactive).

As to `CCC(=O)Nc1ccc(S(=O)(=O)NCC2CCCO2)cc1` (stereo not given), the activity change, negative = inhibition is -9.18% (inactive).

With `CC(=O)N1c2ccccc2CC1C(=O)N1CCN(c2ccc(F)cc2)CC1` (stereo not given), the activity change, negative = inhibition is 9.38% (inactive). For `COc1ccc(C(=O)NC2CC(C)(C)NC(C)(C)C2)cc1OC` the value was -30.4% (active); for `O=C(Nc1ccc(F)cc1)N1CCCC(c2nc3c(nnn3Cc3ccccc3Cl)c(=O)[nH]2)C1` (stereo not given), 2.43% (inactive). With `NS(=O)(=O)c1ccc(NC(=O)COC(=O)c2c3c(nc4ccccc24)/C(=C\c2ccc4c(c2)OCO4)CCC3)cc1`, the activity change, negative = inhibition was -45.1% (active). In the case of `O=C(c1ccc(Oc2ccc(Cl)cc2)c([N+](=O)[O-])c1)N1CCCC1` it was -38.6% (active); in that of `Cc1ccc(S(=O)(=O)c2nc(NCCCn3ccnc3)sc2Cl)cc1`, 8.73% (inactive); in that of `CCN(CC)CCNC(=O)c1cc2c(=O)oc3ccc(C)cc3c2s1`, 4.45% (inactive). Consider `O=c1c2ccccc2[nH]c(=S)n1CCN1CCC(=C(c2ccc(F)cc2)c2ccc(F)cc2)CC1`, for which the activity change, negative = inhibition is -22.1% (inactive).

For `Cn1cnc([N+](=O)[O-])c1Sc1ccccc1`, the activity change, negative = inhibition is 1.72% (inactive). With `CCOc1cc(/C=N/O)ccc1OCc1ccccc1F`, the activity change, negative = inhibition is 0.806% (inactive). In the case of `CCCCN(CCCNC(=O)c1cc(Nc2ccccc2OC)nc2ccccc12)c1ccccc1`, the activity change, negative = inhibition was -1.02% (inactive). On to `CCCN1CCN(CCCNC(=O)c2ccc3nc(Cc4ccccc4)oc3c2)CC1`, for which the activity change, negative = inhibition was -1.19% (inactive).

As for `CCN(CC)CCC(c1cc(OC)c(OC)c(OC)c1)c1c(OC)cc(OC)c2c(-c3ccccc3)cc(=O)oc12` (stereo not given), the activity change, negative = inhibition is 18.1% (inactive). With `Cc1ccc(Cc2nc3ccccc3nc2SCC(=O)Nc2cccc(C(F)(F)F)c2)cc1`, the activity change, negative = inhibition is -11.6% (inactive). For `COc1ccc(-c2nc(C)c(CCNC(=O)c3ccc(C(F)(F)F)cc3)s2)cc1OC`, the activity change, negative = inhibition is -4.09% (inactive).
